PubChem BioAssay (NCI)
Compounds without any hit were thinned out: in the full panel of roughly 83,000, 20% have a hit.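 Note: values are percent growth. 100 is the growth of untreated cells, values between 100 and 0 indicate rising inhibition; between -100 and 0 indicates cell death.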 Unmarked numbers belong to inactive results. Activity calls are given as the source filed them. How the source made its calls: active means growth percent below 10; inactive means the rest.

How the values were obtained:
Assay in all cases: NCI-60 one-dose screen, 48 h (100 = growth as untreated, 0 = no growth, -100 = all killed)
Details in all cases: 10 µM unless noted
[1] = test system: SK-MEL-2 melanoma
[2] = test system: EKVX NSCLC
[3] = test system: SN12C renal
[4] = test system: UO-31 renal
[5] = test system: TK-10 renal
[6] = test system: ACHN renal
[7] = test system: CAKI-1 renal
[8] = test system: A498 renal
[9] = test system: CCRF-CEM leukemia
[10] = test system: MOLT-4 leukemia
[11] = test system: RPMI-8226 leukemia
[12] = test system: OVCAR-8 ovarian
[13] = test system: OVCAR-5 ovarian
[14] = test system: OVCAR-4 ovarian
[15] = test system: SK-OV-3 ovarian
[16] = test system: IGROV1 ovarian
[17] = test system: OVCAR-3 ovarian
[18] = test system: HS 578T breast
[19] = test system: NCI/ADR-RES ovarian

Row | Structure (SMILES) | growth [1] | growth [2] | growth [3] | growth [4] | growth [5] | growth [6] | growth [7] | growth [8] | growth [9] | growth [10] | growth [11] | growth [12] | growth [13] | growth [14] | growth [15] | growth [16] | growth [17] | growth [18] | growth [19]
1 | COc1nc2ccccc2cc1-c1nc2c(cnn2-c2ccc(Br)cc2)c(=O)[nH]1 | 24.3% | 42.4% | 33.2% | 27.1% | 40.6% | 35.4% | 29.4% | 8.46% (active) | 13.7% | 47.7% | 20.7% | 27.7% | 44.1% | 57.3% | 15.1% | 41.8% | -34.2% (active) | 23% | 4.99% (active)
2 | O=S(=O)(NCCCNc1cc(-c2c(-c3cccc(O)c3)nc3sccn23)ccn1)c1cccc2ccccc12 | 59.8% | 50% | 21.1% | 27.6% | 82.7% | 38.9% | 36.1% | 59% | 21.2% | 26.4% | 8.85% (active) | 19% | 102% | 36.4% | 58.2% | 30.6% | 40.1% | 22.7% | 77%
3 | COc1ccc2cc(C(C)C(=O)Nc3ccc(-c4n[nH]c(=S)n4C4CCCCC4)cc3)ccc2c1 (centres undefined) | 77% | 70.5% | 73.4% | -79.3% (active) | 95.9% | 73.4% | 44.7% | 77.3% | 64.4% | 55.9% | 54.3% | 75.6% | 101% | 88.1% | 105% | 88.9% | 86.4% | 75.1% | 50.7%
4 | COc1cc(Nc2nc(NCCN)nc3cc[nH]c(=O)c23)cc(OC)c1 | 30.8% | 87.5% | 70.3% | 112% | 95.3% | 99% | 94.1% | 111% | 68.6% | 74.4% | 80% | 76.3% | 67.9% | 80.7% | 51.4% | 57.8% | 109% | 82.5% | 98.6%
5 | COc1c(C2CC(=O)Nc3c2c(C)nn3-c2nc3ccccc3[nH]2)cc2c(c1OC)OCO2 (centres undefined) | 29.6% | 58% | 68.8% | 45.4% | 66.9% | 55.8% | 71.6% | 22.6% | 11.3% | -12.7% (active) | 53.6% | 52% | 105% | 83.2% | 42% | 48.8% | 36.1% | 28.3% | 39.8%
6 | O=C(/C=C/c1ccc([N+](=O)[O-])o1)NNC(=O)c1cc2ccccc2cc1O | -50.9% (active) | 38.6% | 7.5% (active) | 2.06% (active) | 19.3% | -82% (active) | 22.5% | -51% (active) | 6.58% (active) | 3.05% (active) | -6.98% (active) | 8.19% (active) | 45.7% | 29.3% | 32.8% | -1.53% (active) | -32.3% (active) | 33% | 5.33% (active)
7 | C[C@]12CC[C@@H]3c4cc(OC(F)F)c(OS(N)(=O)=O)cc4CC[C@H]3[C@@H]1CC[C@@H]2OS(N)(=O)=O | 36.1% | 19% | 42% | 42.9% | 100% | 40.6% | 39.1% | 94.8% | 22.9% | 20.6% | 39.3% | 46.2% | 94.9% | 76.1% | 44.7% | 47.6% | 16.2% | 5.84% (active) | 11.3%
8 | O=C(CS(=O)c1oc(-c2cccs2)nc1S(=O)(=O)c1ccc(Br)cc1)c1ccccc1 (centres undefined) | 89.3% | 111% | 96.2% | 80.3% | 104% | 94.1% | 90.9% | 49.1% | 94.1% | 94.2% | 91.8% | 91.4% | 89.2% | 75.2% | 89.8% | 101% | 103% | 79.5% | 93.8%
9 | Cc1cc2nc3cc(C)c(N)cc3[n+](-c3ccccc3)c2cc1N | 82.8% | 47.3% | 13.9% | 84.2% | 93.8% | 89.1% | 97.5% | 85.7% | 58.3% | 52.8% | 41.4% | 40.7% | 103% | 36.4% | 91.3% | 79.4% | 26.2% | 59.2% | 101%
10 | CCCCCCCCCCCCCCCCCCOc1ccc(CC(=O)OCC[N+](C)(C)C)cc1 | 115% | 101% | 94.1% | 101% | 93.8% | 99.9% | 90.4% | 119% | 102% | 2.06% (active) | 91.7% | 107% | 96.8% | 97.3% | 107% | 91% | 115% | 99.6% | 99.3%
11 | Cc1cc(=O)oc2cc(OC(=O)N3CCN(C)CC3)ccc12 | 116% | 99.2% | 97.9% | 85.3% | 125% | 96.6% | 89.7% | 105% | 104% | 97.7% | 108% | 103% | 98.7% | 104% | 110% | 110% | 106% | 99.4% | 104%
12 | O=C(/C=C/c1sc(Cl)nc1Cl)c1ccccc1 | 104% | 101% | 44.8% | 90.7% | 111% | 46.9% | 93.1% | 100% | 34.9% | 32.3% | 14% | 93.5% | 99.5% | 108% | 103% | 91.9% | 46% | 103% | 101%
13 | COc1cc(C(=O)/C=C/c2ccc(OCCCCCC[P+](c3ccccc3)(c3ccccc3)c3ccccc3)cc2)cc(OC)c1OC | -67.3% (active) | -9.14% (active) | -63.8% (active) | 1.6% (active) | -72% (active) | -44.5% (active) | 13.2% | -42% (active) | 20.3% | 14% | 0.339% (active) | -45.5% (active) | -13% (active) | 10.1% | -35.9% (active) | -60.2% (active) | -48% (active) | -6.89% (active) | 74.4%
14 | COc1ccc(/C=C/c2c(C(=O)/C=C/c3ccc(C(F)(F)F)cc3)c(C)nc3ccccc23)cc1 | -12.1% (active) | -18.7% (active) | -42.9% (active) | -87.7% (active) | -14% (active) | -94.3% (active) | -38% (active) | -66.3% (active) | 7.64% (active) | 6.21% (active) | -25.7% (active) | 9.68% (active) | -33.6% (active) | -6.41% (active) | 27.3% | -57.2% (active) | -71% (active) | 1.9% (active) | 2.01% (active)
15 | CN1CCN(c2ccc(-c3ccc4ncc(C#N)c(Nc5ccc(F)c(Cl)c5)c4c3)cc2)CC1 | 48.3% | 54.4% | 59.9% | 30.4% | 36.3% | 18.9% | 33.8% | -7.38% (active) | 13.1% | 35.7% | 4.87% (active) | 47.9% | 57.6% | 46.8% | 27% | 11.4% | 59.8% | 43.3% | 50.5%
16 | Cc1nc2ccccc2c(/C=C/c2ccc(Cl)cc2)c1C(=O)/C=C/c1cccs1 | 90.9% | 80.9% | 72% | 54.3% | 125% | 78.3% | 46.2% | 40.9% | 59.6% | 54.7% | 53.4% | 74.9% | 92.6% | 60.7% | 78.5% | 46.6% | 82.2% | 86.7% | 80.7%
